Out of some 5,500 compounds screened, about 2,000 (36%) were called active. Another 18% or so got no clear call; they are omitted. No stated cut-off is given here; in the data, active means normalized growth mostly below about 0.91 (no sharp cut-off); inconclusive means no clear call, values can overlap the other calls; inactive means mostly above about 0.92. The list shows a part of the results.
Test: chemical genetic growth profiling, strain panel (AID 1159580);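 further: tested at 20 µM; growth read once vehicle control cultures reached saturation at 30 °C; 1 = growth at the plate median or of vehicle wells; lower values mean less growth of the strain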
Details: S. cerevisiae deletion strains, growth OD

Measured: normalized growth

COc1cc(OC)c2c(=O)c(-c3ccc4c(c3)OCO4)coc2c1
inactive: locus YAL021C, strain ccr4, hits give low values 1.01 | locus YAL026C, strain drs2, hits give low values 0.982 | locus YAL030W, strain snc1, hits give low values 0.977 | locus YBL061C, strain skt5, hits give low values 0.979 | locus YBR009C, strain hhf1, hits give low values 0.984 | locus YBR023C, strain chs3, hits give low values 0.989 | locus YBR171W, strain sec66, hits give low values 0.969 | locus YBR231C, strain swc5, hits give low values 1 | locus YBR279W, strain paf1, hits give low values 0.992 | locus YCL011C, strain gbp2, hits give low values 0.981 | locus YCL016C, strain dcc1, hits give low values 0.986 | locus YCL061C, strain MRC1, hits give low values 0.996 | locus YCL069W, strain vba3, hits give low values 0.983 | locus YCR088W, strain abp1, hits give low values 0.979 | locus YDL005C, strain med2, hits give low values 0.997 | locus YDL040C, strain nat1, hits give low values 0.981 | locus YDR001C, strain nth1, hits give low values 0.98 | locus YDR069C, strain doa4, hits give low values 0.998 | locus YDR137W, strain rgp1, hits give low values 1.01 | locus YDR159W, strain sac3, hits give low values 1.01 | locus YDR195W, strain ref2 0.988 | locus YDR297W, strain sur2, hits give low values 0.989 | locus YDR334W, strain swr1, hits give low values 0.991 | locus YDR335W, strain msn5, hits give low values 1 | locus YDR392W, strain spt3, hits give low values 0.802 | locus YEL003W, strain gim4, hits give low values 0.992 | locus YEL037C, strain rad23, hits give low values 0.993 | locus YEL061C, strain CIN8 (second series), hits give low values 0.986 | locus YER015W, strain faa2, hits give low values 1 | locus YER016W, strain bim1, hits give low values 0.987 | locus YER111C, strain swi4, hits give low values 1.01 | locus YER155C, strain BEM2 (second series), hits give low values 0.942 | locus YFR010W, strain ubp6, hits give low values 1 | locus YGL167C, strain pmr1, hits give low values 0.984 | locus YGL173C, strain kem1, hits give low values 0.985 | locus YGL227W, strain vid30, hits give low values 0.978 | locus YGL240W, strain doc1, hits give low values 1.02 | locus YGL253W, strain hxk2, hits give low values 0.977 | locus YHR013C, strain ard1, hits give low values 0.971 | locus YHR027C, strain rpn1, hits give low values 1 | locus YHR030C, strain SLT2, hits give low values 1.05 | locus YHR079C, strain IRE1, hits give low values 1.05 | locus YHR142W, strain chs7, hits give low values 0.931 | locus YJL092W, strain hpr5, hits give low values 0.978 | locus YJL095W, strain BCK1 (second series), hits give low values 0.984 | locus YJL095W, strain BCK1, hits give low values 1.03 | locus YJL115W, strain asf1, hits give low values 0.992 | locus YJL129C, strain trk1, hits give low values 0.918 | locus YJL154C, strain vps35, hits give low values 0.991 | locus YJL164C, strain tpk1, hits give low values 0.98 | locus YJL166W, strain qcr8, hits give low values 0.99 | locus YJL187C, strain SWE1, hits give low values 0.996 | locus YJR066W, strain TOR1, hits give low values 0.99 | locus YKL160W, strain elf1, hits give low values 0.991 | locus YKR026C, strain gcn3, hits give low values 0.98 | locus YKR091W, strain srl3, hits give low values 0.986 | locus YLL001W, strain dnm1, hits give low values 0.977 | locus YLL026W, hits give low values 0.985 | locus YLL041C, strain sdh2, hits give low values 0.99 | locus YLR027C, strain aat2, hits give low values 0.979 | locus YLR113W, strain HOG1, hits give low values 1.08 | locus YLR221C, strain rsa3, hits give low values 0.961 | locus YLR258W, strain gsy2, hits give low values 0.976 | locus YLR262C, strain YPT6 (second series), hits give low values 1.04 | locus YLR320W, strain mms22, hits give low values 0.964 | locus YLR342W, strain FKS1, hits give low values 0.983 | locus YLR357W, strain rsc2, hits give low values 0.987 | locus YLR370C, strain arc18, hits give low values 0.99 | locus YLR384C, strain iki3, hits give low values 0.99 | locus YML120C, strain ndi1, hits give low values 0.967 | locus YMR058W, strain fet3, hits give low values 0.983 | locus YMR125W, strain sto1, hits give low values 0.989 | locus YMR129W, hits give low values 0.981 | locus YMR205C, strain PFK2, hits give low values 0.962 | locus YMR231W, strain pep5, hits give low values 0.987 | locus YNL071W, strain lat1, hits give low values 0.954 | locus YNL183C, strain NPR1, hits give low values 0.984 | locus YNL209W, strain ssb2, hits give low values 0.985 | locus YNL248C, strain rpa49, hits give low values 1.02 | locus YNL322C, strain KRE1 (second series), hits give low values 0.983 | locus YNR049C, strain mso1, hits give low values 0.995 | locus YOR001W, strain rrp6, hits give low values 0.994 | locus YOR070C, strain gyp1, hits give low values 0.999 | locus YOR080W, strain dia2, hits give low values 1 | locus YOR083W, strain WHI5, hits give low values 0.98 | locus YOR106W, strain vam3, hits give low values 0.986 | locus YOR231W, strain MKK1, hits give low values 1.07 | locus YOR265W, strain rbl2, hits give low values 0.99 | locus YOR270C, strain vph1, hits give low values 0.922 | locus YOR290C, strain snf2, hits give low values 0.957 | locus YPL051W, strain arl3, hits give low values 1.01 | locus YPL078C, strain atp4, hits give low values 0.983 | locus YPL106C, strain sse1, hits give low values 0.987 | locus YPL240C, strain hsp82, hits give low values 0.984 | locus YPL256C, strain CLN2, hits give low values 1.05
